Screening data deposited in PubChem by The Scripps Research Institute Molecular Screening Center.
CHO-K1 Ca antag – counter-screen for M1 antagonists: effect in parental CHO-K1 cells. AID 602250. inhibition, % at 3 µM. ATP-induced calcium, Fluo-8 fluorescence. 360,000 tested, 0.6% active;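 active means inhibition above a per-plate cutoff, the plate's mean sample inhibition plus 3 SD, cut at about 24% in these data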;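 further: 0% = DMSO plus EC80 ATP and 100% = DMSO alone without ATP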
M1 PAM – human CHRM1 positive allosteric modulation; CHO-K1 hM1, Fluo-8 calcium fluorescence, ACh EC20; 0% = ACh EC20, 100% = maximal ACh; activation, % at 3 µM; 360,000 tested, 0.088% active; in the data active means activation above about 19%, passing the limit was not always enough
Target sequence (P11229 whole entry, looked up): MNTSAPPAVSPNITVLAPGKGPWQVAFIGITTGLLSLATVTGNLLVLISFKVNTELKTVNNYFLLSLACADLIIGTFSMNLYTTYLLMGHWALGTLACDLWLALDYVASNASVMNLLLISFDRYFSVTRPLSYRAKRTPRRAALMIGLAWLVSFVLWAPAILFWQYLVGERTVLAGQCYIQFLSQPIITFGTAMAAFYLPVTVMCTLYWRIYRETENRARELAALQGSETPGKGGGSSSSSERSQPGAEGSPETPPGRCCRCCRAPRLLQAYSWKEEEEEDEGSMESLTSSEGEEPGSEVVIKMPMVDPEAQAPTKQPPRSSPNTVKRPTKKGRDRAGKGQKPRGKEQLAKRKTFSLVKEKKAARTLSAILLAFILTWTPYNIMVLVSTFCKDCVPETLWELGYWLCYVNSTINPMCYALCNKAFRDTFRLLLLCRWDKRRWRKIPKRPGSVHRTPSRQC
CHRM1 agonist – human M1 muscarinic receptor agonism. CHO-K1 hM1, Fluo-8 calcium fluorescence, agonist mode; 0% DMSO, 100% acetylcholine EC100. activation, % at 3 µM. 360,000 tested, 0.33% active. AID 588814;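 active means activation above the run's mean compound activation plus 3 SD, cut at about 16% in these data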;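 further: peak over basal fluorescence ratio within a 140 s kinetic read after compound addition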
CHO-K1 Ca ag – M1 agonist counterscreen hit in parental CHO-K1 cells; 360,000 tested, 0.48% active; Fluo-8 calcium fluorescence; scaled to maximal ATP response, vehicle zero; activation, % at 3 µM; AID 602248; in the data active means activation above about 15%;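 further: untransfected CHO-K1 host cells lacking M1 receptor as counterscreen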
CHRM1 antagonist – blocks human M1 muscarinic receptor. 360,000 tested, 1.3% active. P11229. inhibition, % at 3 µM. AID 588852. CHO-K1 hM1, Fluo-8 calcium fluorescence, ACh EC80 antagonist;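 active means percent inhibition above its own plate's cutoff, namely the mean of that plate's compound wells plus 3 SD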;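 further: peak over basal fluorescence ratio during 140 s after agonist addition; 0% = ACh EC80 plus DMSO and 100% = DMSO alone without agonist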
M1 PAM parental – counter-screen for M1 PAMs: effect in parental CHO-K1 cells; ATP EC20, Fluo-8 calcium fluorescence; 0% at ATP EC20, 100% at ATP max; 360,000 tested, 0.02% active; activation, % at 3 µM;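 active means activation above the run cutoff, the mean activation of all test compounds plus 3 SD, cut at about 40% in these data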;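 further: peak over basal fluorescence ratio in a 140 s read after ATP addition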
The depositor's hits bear a star. Hits are enriched below; roughly 2.3% of the tested compounds scored in any of these assays.

SMILES | CHO-K1 Ca antag | M1 PAM | CHRM1 agonist | CHO-K1 Ca ag | CHRM1 antagonist | M1 PAM parental
Cc1cccc(Cl)c1OCCCN1CCOCC1 | -8 | 3 | -3 | 0 | 32* | 6
CC(=O)c1c(C)[nH]c(C(=O)CN(C)CC(=O)Nc2ccccc2Cl)c1C | -7 | -11 | 5 | 6 | 5 | 9
CCn1c(C)c(C(C)=O)c(NCc2ccccc2)nc1=S | 17 | -22 | -9 | -1 | 51* | 0
COc1ccc(CC(=O)NC(=S)Nc2cccc(C)c2)cc1 | -12 | 1 | 26* | 13 | 4 | 16
C=CCOc1ccc(/C=C\c2nc(O)c([N+](=O)[O-])c(=O)[nH]2)cc1OC | -6 | 0 | -4 | 0 | -8 | 2
O=C(c1ccc(Br)o1)N1CCN(CCc2ccncc2)CC1 | -14 | -29 | -8 | 1 | 44* | -6
CCc1cc2c(N=Nc3c(O)[nH]c4ccccc34)ncnc2s1 | -4 | 3 | -8 | 0 | -7 | 16
O=C(CSc1nnc(SCc2ccccc2)s1)N/N=C/C=C\c1ccco1 | 9 | 11 | -6 | 16* | -5 | 17
O=C1NC(=S)NC1=Cc1ccc(Cl)cc1Cl | 26* | 1 | -2 | 0 | -3 | -14
CN(Cc1nccn1C)C(=O)c1ccc2nc(Cc3ccccc3F)oc2c1 | -12 | -22 | -6 | 1 | 48* | 6
CCOc1ccc(OCCSc2nc3ccccc3[nH]2)cc1 | -1 | -6 | -3 | 9 | 10 | 7
COc1ccnc(Oc2ccccc2)c1C(N)=O | 27* | 6 | -2 | 0 | -5 | -13
COc1ccc(C(=O)C2CCCN(Cc3cnc(N4CCOCC4)s3)C2)c(OC)c1 (stereo not drawn) | -8 | 7 | -8 | 0 | 0 | -4
CC(C)(C)CC(=O)Nc1cc(S(=O)(=O)N2CCOCC2)ccc1N1CCCC1 | -21 | 5 | -3 | 0 | -25 | 16
CC(c1ccccc1)C1OCC(C[N+]2(C)CCCCC2)O1 (stereo not drawn) | -13 | -23 | -6 | 0 | 99* | 17
COc1cccc(/C=N/Nc2snc(SC)c2C#N)c1O | 16 | -10 | 10 | 17* | 9 | 4
Cc1ccc(Nc2nc(C)cc(C)c2C#N)c(C)c1 | -7 | 8 | -2 | 0 | -10 | 10
CC1(C(=O)NS(=O)(=O)c2ccccc2Cl)CCN1C(=O)C1(c2ccc(Cl)cc2)CC1 (stereo not drawn) | -7 | 2 | 1 | 0 | -4 | 12
CC(C)NC(=S)NC(=O)c1ccc(Cl)cc1Cl | -14 | 0 | -10 | 1 | -14 | 17
Cc1cc(C)c(OCC(O)CN2CCN(c3ccccn3)CC2)c(C)c1 (stereo not drawn) | -4 | 7 | -7 | 1 | -5 | 18
Cn1c(CNC(=O)c2ccccc2F)nnc1SCC(=O)c1ccccc1 | 3 | -4 | -2 | 0 | 13 | -16
COc1ccc(C(CNC(=O)Cc2ccccc2Cl)N2CCCCC2)cc1 (stereo not drawn) | -10 | -28 | -10 | 1 | 38* | -3
Cc1cc(=O)[nH]c(NN=C2CCC(C(C)(C)C)CC2)n1 (stereo not drawn) | -5 | 8 | -7 | 19* | 3 | 18
COc1cc(C(=O)Nc2cccc(-n3cnnn3)c2)cc(OC)c1OC | -13 | 1 | 0 | 4 | -2 | 15
COc1cc(/C=C2\S/C(=N/S(=O)(=O)c3ccccc3)NC2=O)c([N+](=O)[O-])cc1OC | 27* | 11 | 3 | 2 | -7 | -7
c1ccc(CNc2nc(NCc3cccs3)nc3ccsc23)cc1 | 14 | -21 | 14 | 16* | 25 | 11
COC(=O)c1ccc2[nH]c(C)cc(=O)c2c1 | -4 | -23 | -6 | 1 | 69* | 9
CCCn1c(NC(=O)c2ccc(Cl)c(S(=O)(=O)N3CCCC3)c2)nc2ccccc21 | 16 | -13 | -3 | 1 | 35* | -14
